Inconclusive results are not listed. Active and inactive are the calls of the source. The calls were made as follows: active = hit-call score of the fitted dose curve at least 0.9, where 1 is the maximum; inconclusive = response in the unintended direction; inactive = score below 0.9.
The compounds below were run against Nuclear receptor subfamily 1 group I member 2 (Homo sapiens) (UniProt O75469) (assay: NVS_NR_hPXR: NovaScreen (NVS) Nuclear Receptor Binding Assay for human Pregnane X Receptor (PXR) (AID 2283365);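 also: a drop in FRET signal versus DMSO baseline means the compound binds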).
Nuclear receptor subfamily 1 group I member 2 (Homo sapiens), sequence (O75469 whole entry, looked up): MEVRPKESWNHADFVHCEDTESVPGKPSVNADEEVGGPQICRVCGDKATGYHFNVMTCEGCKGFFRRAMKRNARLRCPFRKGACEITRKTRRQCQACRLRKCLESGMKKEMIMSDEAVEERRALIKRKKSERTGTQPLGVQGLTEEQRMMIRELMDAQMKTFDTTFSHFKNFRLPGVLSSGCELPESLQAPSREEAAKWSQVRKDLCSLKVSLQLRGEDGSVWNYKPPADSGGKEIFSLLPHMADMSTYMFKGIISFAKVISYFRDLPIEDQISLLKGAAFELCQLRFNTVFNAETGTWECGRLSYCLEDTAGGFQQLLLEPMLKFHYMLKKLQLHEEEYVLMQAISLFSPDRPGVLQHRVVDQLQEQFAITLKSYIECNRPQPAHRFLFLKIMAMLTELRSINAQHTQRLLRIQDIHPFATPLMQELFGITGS
Summary of the method: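 Cell-free binding assay with extracted human PXR protein, read by TR-FRET 2 h after dosing; loss of signal relative to DMSO baseline indicates binding. Primary screen at 25 uM in duplicate, actives retested in concentration series.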
For `N#Cc1ccc(C2CCCc3cncn32)cc1` (stereo unspecified), the outcome was “inactive”.
With `CCCCCCCCCCCCc1ccc(O)cc1` the outcome was “inactive”.
`CCc1occc(=O)c1O` was tested, and the outcome was “inactive”.
`CC(C)COC(=O)CC(C(=O)OCC(C)C)S(=O)(=O)O` (stereo unspecified) was tested, and the AC50 was 25 µM (active).
For `O=C(O)CC(C(=O)O)S(=O)(=O)O` (stereo unspecified), the outcome was “inactive”.
In the case of `CC(CCC(=O)O)(c1ccc(O)cc1)c1ccc(O)cc1`, the outcome is reported as “inactive”.
In the case of `C/C=C/C=C/CCCCCCCO`, the AC50 is reported as 25 µM (active).
`CC(C)(C)NC(=O)[C@H]1CC[C@H]2[C@@H]3CC[C@H]4NC(=O)C=C[C@]4(C)[C@H]3CC[C@]12C` was tested, and the outcome was “inactive”.
For `CC1=CC=C(C(C)C)CC1`, the outcome was “inactive”.
In the case of `COc1ccc(-c2coc3cc(O)cc(O)c3c2=O)cc1`, the outcome is reported as “inactive”.
In the case of `O=C(Nc1ccccc1)c1cc(Cl)ccc1O`, the outcome is reported as “inactive”.
For `CCOC(=O)c1ccc(C)cc1`, the outcome was “inactive”.
In the case of `CCCCCCCCCCCCCCCCCCOS(=O)(=O)O`, the AC50 is reported as 5.5 µM (active).
With `CCCCNS(=O)(=O)c1ccccc1` the outcome was “inactive”.
`COC(=O)c1ccccc1C` was tested, and the outcome was “inactive”.
In the case of `CCCCc1ccc(Cl)cc1`, the outcome is reported as “inactive”.

These compounds were tested on guinea pig Dopamine Transporter (DAT), gene 100714898 (assay: NVS_TR_gDAT: NovaScreen (NVS) Transporter Assay for guinea pig Dopamine Transporter (DAT) (AID 2283369);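 also: active compounds lower bound radioligand signal relative to DMSO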).
Summary of the method: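 Guinea pig striatal membranes; radioligand displacement measured by filter-based scintillation counting 2 h after dosing. Initial duplicate screen at 25 uM, then concentration-response up to 50 uM for hits; loss of signal versus DMSO baseline.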
`CCCCCCCCCCCCCc1ccccc1` was tested, and the outcome was “inactive”.
For `COC(OC)(C(=O)c1ccccc1)c1ccccc1`, the AC50 was 18 µM (active).
In the case of `CCOC(=O)C1=NN(c2ccc(Cl)cc2Cl)C(C)(C(=O)OCC)C1` (stereo unspecified), the AC50 is reported as 15.8 µM (active).
In the case of `O=C(Oc1ccccc1)c1ccccc1C(=O)Oc1ccccc1`, the AC50 is reported as 3.31 µM (active).
`[Cl][Eu]([Cl])[Cl]` was tested, and the AC50 was 18.2 µM (active).
`Oc1ccc(/C=C/c2cc(O)cc(O)c2)cc1` was tested, and the AC50 was 6.63 µM (active).
For `CCN(CC)c1cccc(C)c1`, the AC50 was 4.96 µM (active).

Each compound was assayed against human Dopamine Transporter (DAT), SLC6A3 (gene 6531) (UniProt Q01959) (assay: NVS_TR_hDAT: NovaScreen (NVS) Transporter Assay for human Dopamine Transporter (DAT) (AID 2283374);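 also: activity means loss of bound radioligand signal relative to DMSO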).
human Dopamine Transporter (DAT), SLC6A3 (gene 6531), sequence (Q01959 whole entry, looked up): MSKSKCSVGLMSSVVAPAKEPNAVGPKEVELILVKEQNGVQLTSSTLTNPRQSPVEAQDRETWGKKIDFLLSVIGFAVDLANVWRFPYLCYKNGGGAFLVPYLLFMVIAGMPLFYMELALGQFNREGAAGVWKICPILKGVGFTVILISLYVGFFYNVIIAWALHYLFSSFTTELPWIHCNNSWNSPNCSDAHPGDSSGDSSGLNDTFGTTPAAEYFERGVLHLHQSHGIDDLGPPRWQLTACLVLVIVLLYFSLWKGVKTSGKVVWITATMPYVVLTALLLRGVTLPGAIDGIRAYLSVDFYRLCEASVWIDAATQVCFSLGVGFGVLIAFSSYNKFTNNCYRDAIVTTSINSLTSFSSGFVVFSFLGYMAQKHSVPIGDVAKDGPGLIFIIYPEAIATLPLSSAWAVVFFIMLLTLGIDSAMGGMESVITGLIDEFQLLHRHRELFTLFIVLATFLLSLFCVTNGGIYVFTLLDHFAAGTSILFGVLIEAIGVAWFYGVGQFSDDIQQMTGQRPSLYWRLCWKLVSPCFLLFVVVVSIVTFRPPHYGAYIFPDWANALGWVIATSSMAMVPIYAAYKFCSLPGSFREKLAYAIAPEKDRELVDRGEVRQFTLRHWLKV
Summary of the method: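 Duplicate single-point screening at 25 uM preceded concentration-series follow-up of actives. Binding was measured by competitive displacement of a radioligand from DAT protein, filter-counted by scintillation 1 h after dosing. Decrease relative to DMSO taken as activity.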
`COc1ccc(C(=O)c2ccccc2)c(O)c1` was tested, and the AC50 was 16.4 µM (active).
`CCCCCCCO` was tested, and the AC50 was 13.2 µM (active).
With `CC(C)C(=O)OCCOc1ccccc1` the AC50 was 19.6 µM (active).
With `Nc1ncnc2nc[nH]c12` the outcome was “inactive”.
For `O=C(Oc1ccccc1)c1ccccc1C(=O)Oc1ccccc1`, the AC50 was 0.758 µM (active).
In the case of `CCCCCCOC(=O)CCCCC(=O)OCCCCCC`, the outcome is reported as “inactive”.
In the case of `c1ccc(-c2nc3ccccc3[nH]2)cc1`, the AC50 is reported as 14.9 µM (active).
In the case of `Oc1ccc(/C=C/c2cc(O)cc(O)c2)cc1`, the AC50 is reported as 4.8 µM (active).

— PubChem BioAssay (EPA / NIEHS)
